Results filed as inconclusive are left out. Entries that show only a call come without a potency. A number with no mark means an inactive call. Calls of active or inactive are those of the source. The call rests on the fitted dose curve; in most records, active means well fitted curve in the direction sought with a large enough effect; inconclusive means small, poorly fitted or top-dose-only effect, or another doubt; inactive means no such curve, though single readings can be large; an effect the other way counts as inactive or inconclusive.
Columns and labels:
[1] = qHTS of pediatric cancer cell lines to identify multiple opportunities for drug repurposing: Primary screen for OHS-50 cells (AID 1347103); further: nearly all actives have a fitted effect of over 40% in size
Outline: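 Cells (500-1,000/well) rested 5 h, then received compounds for 48 h; metabolically active cells were measured by CellTiter-Glo luminescence. Final concentrations spanned up to 46 µM (MIPE, 11-point) or 0.59 nM-46 µM (NPC, 8-point) in primary screens, 11-point in follow-ups.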

[2] = qHTS of pediatric cancer cell lines to identify multiple opportunities for drug repurposing: Primary screen for RD cells (AID 1347104); further: nearly all actives have a fitted effect of over 55% in size
Outline: (§1)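 CRCs from 8- or 11-point titrations (lowest final 0.59 nM NPC, 0.78 nM MIPE). Cell viability: CellTiter-Glo after 48 h incubation, 15 min room-temperature development, luminescence imaging.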

[3] = qHTS of pediatric cancer cell lines to identify multiple opportunities for drug repurposing: Primary screen for MG 63 (6-TG R) cells (AID 1347105); further: nearly all actives have a fitted effect of over 50% in size
Outline: as §1

[4] = qHTS of pediatric cancer cell lines to identify multiple opportunities for drug repurposing: Primary screen for control Hh wild type fibroblast cells (AID 1347106); further: nearly all actives have a fitted effect of over 55% in size
Outline: (§2)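 Viability after 48 h compound treatment at 37C, 500-1,000 cells/well, read as ATP luminescence with CellTiter-Glo. Primary screens used 11-point (MIPE, 0.78 nM-46 µM) or 8-point (NPC, 0.59 nM-46 µM) final concentrations; follow-up screens used 11-point dilutions.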

[5] = qHTS of pediatric cancer cell lines to identify multiple opportunities for drug repurposing: Primary screen for Rh30 cells (AID 1347107); further: nearly all actives have a fitted effect of over 75% in size
Outline: as §2

[6] = qHTS of pediatric cancer cell lines to identify multiple opportunities for drug repurposing: Primary screen for Rh41 cells (AID 1347108); further: nearly all actives have a fitted effect of over 70% in size
Outline: as §1

[7] = qHTS of pediatric cancer cell lines to identify multiple opportunities for drug repurposing: Confirmatory screen for A673 cells (AID 1347110); further: nearly all actives have a fitted effect of over 65% in size
Outline: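 Forty-eight-hour viability assay. Follow-up compounds ran at 11-point dilutions; positive control bortezomib at 2.3 uM final, neutral control DMSO.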

[8] = qHTS of pediatric cancer cell lines to identify multiple opportunities for drug repurposing: Confirmatory screen for BT-12 cells (AID 1347112); further: nearly all actives have a fitted effect of over 55% in size
Outline: as §2

[9] = qHTS of pediatric cancer cell lines to identify multiple opportunities for drug repurposing: Confirmatory screen for SK-N-MC cells (AID 1347111);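 further: cells exposed to compound for 48 h before the readout; nearly all actives have a fitted effect of over 70% in size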
Outline: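 SK-N-MC cells at 500-1,000 cells/well in growth media were pre-incubated 5 h, then exposed to compounds at 11-point dilutions for 48 h at 37 degrees C, 5% CO2. Viability was read as CellTiter-Glo luminescence.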

[10] = qHTS of pediatric cancer cell lines to identify multiple opportunities for drug repurposing: Confirmatory screen for NB1643 cells (AID 1347109); further: nearly all actives have a fitted effect of over 45% in size
Outline: as §2
Potency means the concentration at half of the fitted maximal effect.

Structure (SMILES)	Potency [1]	Potency [2]	Potency [3]	Potency [4]	Potency [5]	Potency [6]	Potency [7]	Potency [8]	Potency [9]	Potency [10]
c1coc(CNc2ncnc3nc[nH]c23)c1	inactive	inactive	inactive	inactive	inactive	inactive	–	–	–	–
C=C(C)[C@@H]1CC[C@]2(C)CC[C@]3(C)[C@H](CC[C@@H]4[C@@]5(C)CC[C@H](O)C(C)(C)[C@H]5CC[C@]43C)[C@@H]12	inactive	inactive	inactive	inactive	inactive	inactive	–	–	–	–
CC(C)OC(=O)[C@H](C)N[P@](=O)(OC[C@H]1O[C@@H](n2ccc(=O)[nH]c2=O)[C@](C)(F)[C@H]1O)Oc1ccccc1	inactive	inactive	inactive	inactive	–	inactive	–	–	–	–
O=C(C=Cc1ccc(CN(CCO)CCc2c[nH]c3ccccc23)cc1)NO	0.243 µM (active)	0.372 µM (active)	0.59 µM (active)	2.35 µM (active)	1.18 µM (active)	0.372 µM (active)	0.369 µM (active)	1.17 µM (active)	–	–
CC(=O)NC(CS)C(=O)O (stereo not drawn)	inactive	inactive	inactive	inactive	inactive	inactive	–	–	–	–
OCc1ccccc1O[C@@H]1O[C@H](CO)[C@H](O)[C@H](O)[C@H]1O	inactive	inactive	inactive	inactive	inactive	inactive	–	–	–	–
COc1cc2c(Nc3ccc(Cl)c(Cl)c3F)ncnc2cc1OCC1C[C@@H]2CN(C)C[C@H]2C1	4.85 µM (active)	16.6 µM (active)	14.8 µM (active)	20.9 µM (active)	–	9.35 µM (active)	–	–	–	–
CC(=O)N[C@H]1[C@@H]([C@H](O)[C@H](O)CO)OC(C(=O)O)=C[C@@H]1N=C(N)N	inactive	inactive	inactive	inactive	inactive	inactive	–	–	–	–
O=C(O)CCCCCC(=O)NN=C1CCCC1	inactive	inactive	inactive	inactive	inactive	inactive	–	–	–	–
O=C(C=CC=Cc1ccc2c(c1)OCO2)N1CCCCC1	inactive	inactive	inactive	inactive	inactive	–	16.5 µM (active)	inactive	8.27 µM (active)	–
C[C@]12CCC(=O)C=C1[C@@H]1CC1[C@H]1[C@H]3[C@@H]4C[C@H]4[C@@]4(CCC(=O)O4)[C@@]3(C)CC[C@H]12 (stereo partly drawn)	19.3 µM (active)	inactive	inactive	inactive	inactive	inactive	–	–	–	–
O=C(C=CC#Cc1cccc(NS(=O)(=O)c2ccccc2)c1)NO	5.44 µM (active)	5.26 µM (active)	5.9 µM (active)	inactive	11.8 µM (active)	2.96 µM (active)	1.65 µM (active)	18.5 µM (active)	0.414 µM (active)	2.33 µM (active)
Cc1cnc(Nc2ccc(N3CCN(C)CC3)cc2)nc1Nc1cccc(S(=O)(=O)NC(C)(C)C)c1	1.09 µM (active)	5.26 µM (active)	7.43 µM (active)	16.6 µM (active)	5.9 µM (active)	5.9 µM (active)	4.65 µM (active)	16.5 µM (active)	3.29 µM (active)	4.65 µM (active)
CN(N=O)C(=O)N[C@H]1C(O)OC(CO)[C@@H](O)[C@H]1O (stereo partly drawn)	inactive	inactive	inactive	inactive	inactive	inactive	–	–	–	–
NC(=O)Nc1sc(-c2ccc(F)cc2)cc1C(N)=O	0.432 µM (active)	1.66 µM (active)	0.59 µM (active)	inactive	6.62 µM (active)	1.05 µM (active)	6.57 µM (active)	inactive	8.27 µM (active)	–
Cc1ccc([N+](=O)[O-])cc1S(=O)(=O)N(C)N=Cc1cnc2ccc(Br)cn12	0.0306 µM (active)	0.0743 µM (active)	18.7 µM (active)	inactive	inactive	0.0662 µM (active)	0.293 µM (active)	0.827 µM (active)	1.04 µM (active)	0.165 µM (active)
CC(=O)OCC(=O)[C@@]1(O)CC[C@H]2[C@@H]3CCC4=CC(=O)CC[C@]4(C)[C@@H]3C(=O)C[C@@]21C	inactive	inactive	inactive	inactive	inactive	inactive	–	–	–	–
CCCCC(=O)O[C@]1(C(=O)CO)[C@@H](C)C[C@H]2[C@@H]3CCC4=CC(=O)C=C[C@]4(C)[C@@]3(F)[C@@H](O)C[C@@]21C	inactive	inactive	inactive	inactive	inactive	inactive	inactive	inactive	18.5 µM (active)	inactive
Cn1cc(CNCC2CCN(c3ncc(C(=O)NO)cn3)CC2)c2ccccc21	0.0863 µM (active)	0.187 µM (active)	0.187 µM (active)	2.64 µM (active)	1.18 µM (active)	0.148 µM (active)	0.104 µM (active)	0.369 µM (active)	–	0.165 µM (active)
Cc1cc(O)c2c(c1)C(=O)c1cccc(O)c1C2=O	inactive	inactive	inactive	inactive	inactive	inactive	–	–	–	–

Structure (SMILES)	Potency [1]	Potency [2]	Potency [3]	Potency [4]	Potency [5]	Potency [6]	Potency [7]	Potency [8]	Potency [9]	Potency [10]
CCOc1cc2c(c(F)c1OCC)C(=N)N(CC(=O)c1cc(N3CCOCC3)c(OC)c(C(C)(C)C)c1)C2	21.7 µM (active)	16.6 µM (active)	14.8 µM (active)	inactive	–	23.5 µM (active)	–	–	–	–
COc1cc(C[C@@H](CO)[C@H](CO)Cc2ccc(O)c(OC)c2)ccc1O	9.68 µM (active)	0.526 µM (active)	0.935 µM (active)	0.418 µM (active)	0.469 µM (active)	–	–	inactive	8.27 µM (active)	inactive
CCC[C@H]1C[C@H](C(=O)N[C@@H]([C@@H]2O[C@@H](SC)[C@@H](O)[C@@H](O)[C@@H]2O)[C@H](C)Cl)N(C)C1	inactive	inactive	inactive	inactive	inactive	inactive	–	–	–	–
O=C(NNC(=O)c1ccc(CNS(=O)(=O)c2ccc(F)c(Cl)c2)cc1)c1ccccc1	inactive	inactive	inactive	inactive	–	inactive	–	–	–	–
c1cc(CN2CCCNCCNCCCNCC2)ccc1CN1CCCNCCNCCCNCC1	inactive	inactive	inactive	inactive	inactive	inactive	–	–	–	–
COc1cc(OC)cc(-c2ccc3ncc4ccc(=O)n(-c5ccc(N6CCNCC6)c(C(F)(F)F)c5)c4c3c2)c1	4.32 µM (active)	8.33 µM (active)	14.8 µM (active)	20.9 µM (active)	16.6 µM (active)	3.72 µM (active)	–	–	–	–
CCCCOc1ccc(C(=O)Nc2ccc(F)cc2F)cc1	inactive	inactive	inactive	inactive	–	inactive	–	–	–	–
CC(=O)O[C@H]1C[C@@H]2CC[C@H]3[C@H]4C[C@H]([N+]5(C)CCCCC5)[C@@H](OC(C)=O)[C@@]4(C)CC[C@@H]3[C@@]2(C)C[C@H]1[N+]1(C)CCCCC1	inactive	inactive	inactive	inactive	inactive	inactive	–	–	–	–
COC1=C(OC)C(=O)C(CC=C(C)CCC=C(C)CCC=C(C)CCC=C(C)CCC=C(C)CCC=C(C)CCC=C(C)CCC=C(C)CCC=C(C)CCC=C(C)C)=C(C)C1=O	inactive	inactive	inactive	inactive	inactive	inactive	–	–	–	–
C=C1C(=O)O[C@H]2[C@@H]1CCC(C)=CCC[C@@]1(C)O[C@@H]21	4.85 µM (active)	18.7 µM (active)	9.35 µM (active)	inactive	18.7 µM (active)	11.8 µM (active)	–	–	–	–
O=C(O)C(=O)Nc1cccc(C2=NN=N[N]2)c1	inactive	inactive	inactive	–	inactive	inactive	–	–	–	–
C=C1CCC2[C@](C)(CO)C(O)CC[C@]2(C)C1CC=C1C(=O)OCC1O (stereo partly drawn)	inactive	inactive	inactive	–	inactive	inactive	–	–	–	–
CCOC(=O)N1CCN([N+]([O-])=NOc2ccc([N+](=O)[O-])cc2[N+](=O)[O-])CC1	13.7 µM (active)	18.7 µM (active)	18.7 µM (active)	–	inactive	4.18 µM (active)	–	–	–	–
O=C(CN1C(=O)C2(CCCC2)NC[C@H]1c1cc(F)cc(F)c1)Nc1ccc2c(c1)C[C@@]1(C2)C(=O)Nc2ncccc21	inactive	inactive	inactive	–	inactive	inactive	–	–	–	–
C=CC1=C(C(=O)O)N2C(=O)[C@@H](NC(=O)C(=NO)c3csc(N)n3)[C@H]2SC1	inactive	inactive	inactive	–	inactive	inactive	–	–	–	–
O=S(=O)(O)CCSSCCS(=O)(=O)O	inactive	inactive	inactive	inactive	–	inactive	inactive	inactive	inactive	inactive
C[C@](Cc1c[nH]c2ccccc12)(NC(=O)OC1C2CC3CC(C2)CC1C3)C(=O)NC[C@H](NC(=O)CCC(=O)O)c1ccccc1 (stereo partly drawn)	inactive	inactive	inactive	inactive	–	inactive	–	–	–	–
NC(=O)Nc1cc(-c2ccc(CN3CCOCC3)cc2)sc1C(N)=O	0.217 µM (active)	8.33 µM (active)	11.8 µM (active)	inactive	–	–	11.7 µM (active)	–	0.657 µM (active)	0.414 µM (active)
O=C(CCCCCCC(=O)Nc1cccnc1)NO	4.32 µM (active)	16.6 µM (active)	18.7 µM (active)	–	18.7 µM (active)	11.8 µM (active)	–	–	–	–
CCC(C(=O)O)C1CCC(C)C(C(C)C(O)C(C)C(=O)C(CC)C2OC3(C=CC(O)[C@@]4(CC[C@](C)(C5CC[C@@](O)(CC)C(C)O5)O4)O3)C(C)CC2C)O1 (stereo partly drawn)	0.432 µM (active)	4.18 µM (active)	18.7 µM (active)	–	inactive	3.72 µM (active)	5.85 µM (active)	3.69 µM (active)	inactive	1.17 µM (active)
